# Assay results published in PubChem BioAssay (EPA / NIEHS).
# Some compounds were tested as several samples or in several runs, with calls that do not always agree. Active and inactive are the calls of the source. The calls were made as follows: active = hit-call score of the fitted dose curve at least 0.9, where 1 is the maximum; inactive = score below 0.9.
# Assays:
# [1] = BSK_CASM3C_SRB: Viability Assessment in the BioMAP Diversity Plus: CASM3C Assay (AID 2283050); conditions: primary human coronary artery smooth muscle cells;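 also: total protein by SRB staining as cytotoxicity measure in parallel cultures; cells exposed to compound for 24 h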
# [2] = read-out: Thrombomodulin, THBD (gene 7056); test: BSK_CASM3C_Thrombomodulin: BioMAP Diversity Plus: CASM3C Assay for Thrombomodulin Biomarker Activity (AID 2283051); conditions: primary human coronary artery smooth muscle cells; actives raise or lower the signal;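 also: thrombomodulin protein level measured by ELISA 24 h after dosing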
# [3] = read-out: Tissue Factor, F3 (gene 2152); test: BSK_CASM3C_TissueFactor: BioMAP Diversity Plus: CASM3C Assay for Tissue Factor Biomarker Activity (AID 2283052); conditions: primary human coronary artery smooth muscle cells; actives raise or lower the signal;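 also: cell surface tissue factor protein level read by ELISA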
# [4] = read-out: Interferon-gamma inducible Protein 10 (IP10), CXCL10 (gene 3627); test: BSK_hDFCGF_IP10: BioMAP Diversity Plus: hDFCGF Assay for Interferon-gamma inducible Protein 10 (IP10) Biomarker Activity (AID 2283053); conditions: primary human foreskin fibroblasts; actives raise or lower the signal
# Summary of the method: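 ELISA read-out of IP-10 (CXCL10) from primary human skin fibroblasts, 24 h after compound addition. Gain or loss of signal versus DMSO baseline, bidirectional curve fitting.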
# [5] = read-out: Urokinase-type plasminogen activator receptor (uPAR), PLAUR (gene 5329); test: BSK_CASM3C_uPAR: BioMAP Diversity Plus: CASM3C Assay for Urokinase-type plasminogen activator receptor (uPAR) Biomarker Activity (AID 2283054); conditions: primary human coronary artery smooth muscle cells; actives raise or lower the signal;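 also: cell-surface uPAR protein level quantified by ELISA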
# [6] = read-out: Vascular cell adhesion molecule 1 (VCAM1), VCAM1 (gene 7412); test: BSK_CASM3C_VCAM1: BioMAP Diversity Plus: CASM3C Assay for Vascular cell adhesion molecule 1 (VCAM1) Biomarker Activity (AID 2283055); conditions: primary human coronary artery smooth muscle cells; actives raise or lower the signal;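 also: VCAM-1 protein level quantified by ELISA on the cells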
# [7] = read-out: Collagen III, COL3A1 (gene 1281); test: BSK_hDFCGF_CollagenIII: BioMAP Diversity Plus: hDFCGF Assay for Collagen III Biomarker Activity (AID 2283056); conditions: primary human foreskin fibroblasts; actives raise or lower the signal
# Summary of the method: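 ELISA read-out of collagen III from human skin fibroblast cultures sampled 24 h post-dosing. Values were derived by bidirectional fitting relative to the DMSO vehicle control.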
# [8] = read-out: Epidermal growth factor receptor (EGFR), EGFR (gene 1956); test: BSK_hDFCGF_EGFR: BioMAP Diversity Plus: hDFCGF Assay for Epidermal growth factor receptor (EGFR) Biomarker Activity (AID 2283057); conditions: primary human foreskin fibroblasts; actives raise or lower the signal
# Summary of the method: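 ELISA readout of EGFR on human dermal fibroblasts (primary foreskin cells), 24 h post-dosing; bidirectional curve fit vs DMSO baseline, gain or loss of signal scored.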
# [9] = read-out: Interleukin-8 (IL8), CXCL8 (gene 3576); test: BSK_hDFCGF_IL8: BioMAP Diversity Plus: hDFCGF Assay for Interleukin-8 (IL8) Biomarker Activity (AID 2283058); conditions: primary human foreskin fibroblasts; actives raise or lower the signal
# Summary of the method: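 Cells used are human skin primary fibroblasts. Chemical is added, cultures run 24 h, then IL-8 is quantified by ELISA, and gain or loss versus DMSO control is fitted in both directions.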
# [10] = BSK_hDFCGF_Proliferation: Cell Proliferation Assessment in the BioMAP Diversity Plus: hDFCGF Assay (AID 2283059); conditions: primary human foreskin fibroblasts;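 also: curves fitted for both rise and fall of signal versus DMSO baseline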
# Summary of the method: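 Primary human foreskin fibroblasts, sub-confluent; […]; 10% TCA fix, 0.1% SRB stain, A560 total protein. Gain/loss fitted bidirectionally vs DMSO control.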
# [11] = read-out: Macrophage colony-stimulating factor (MCSF), CSF1 (gene 1435); test: BSK_hDFCGF_MCSF: BioMAP Diversity Plus: hDFCGF Assay for Macrophage colony-stimulating factor (MCSF) Biomarker Activity (AID 2283060); conditions: primary human foreskin fibroblasts; actives raise or lower the signal
# Summary of the method: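 Primary human foreskin fibroblasts dosed with chemical; 24 h later, M-CSF quantified by ELISA; curves fitted in both directions vs DMSO negative control.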
# [12] = BSK_hDFCGF_SRB: Viability Assessment in the BioMAP Diversity Plus: hDFCGF Assay (AID 2283061); conditions: primary human foreskin fibroblasts;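 also: cells exposed to compound for 24 h before the read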
# Summary of the method: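 Readout is SRB absorbance at 560 nm, reflecting total protein in parallel cultures of human foreskin fibroblasts harvested 24 h after chemical dosing. Activity was fitted bidirectionally relative to DMSO.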
# [13] = read-out: TIMP metallopeptidase inhibitor 1 (TIMP1), TIMP1 (gene 7076); test: BSK_hDFCGF_TIMP1: BioMAP Diversity Plus: hDFCGF Assay for TIMP metallopeptidase inhibitor 1 (TIMP1) Biomarker Activity (AID 2283062); conditions: primary human foreskin fibroblasts; actives raise or lower the signal
# Summary of the method: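 Human skin fibroblasts (primary), hDFCGF system; compound exposure 24 h; TIMP-1 by ELISA; bidirectional fit vs DMSO negative control; overt cytotoxicity by SRB in parallel wells.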
# [14] = read-out: Monokine induced gamma interferon (MIG), CXCL9 (gene 4283); test: BSK_hDFCGF_MIG: BioMAP Diversity Plus: hDFCGF Assay for Monokine induced gamma interferon (MIG) Biomarker Activity (AID 2283063); conditions: primary human foreskin fibroblasts; actives raise or lower the signal
# Summary of the method: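 Chemicals were added to primary human foreskin fibroblast cultures, which were sampled 24 h later. MIG levels were then quantified by ELISA and responses fitted in both directions relative to DMSO.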
# [15] = read-out: Vascular cell adhesion molecule 1 (VCAM1), VCAM1 (gene 7412); test: BSK_hDFCGF_VCAM1: BioMAP Diversity Plus: hDFCGF Assay for Vascular cell adhesion molecule 1 (VCAM1) Biomarker Activity (AID 2283065); conditions: primary human foreskin fibroblasts; actives raise or lower the signal
# Summary of the method: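 Human foreskin fibroblast primary cells, chemical exposure 24 h; VCAM-1 by ELISA; bidirectional fit, DMSO = negative control/baseline.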
# [16] = read-out: Plasminogen activator inhibitor-1 (PAI1), SERPINE1 (gene 5054); test: BSK_hDFCGF_PAI1: BioMAP Diversity Plus: hDFCGF Assay for Plasminogen activator inhibitor-1 (PAI1) Biomarker Activity (AID 2283066); conditions: primary human foreskin fibroblasts; actives raise or lower the signal
# Summary of the method: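 ELISA readout of PAI-1 from primary human skin fibroblast cultures, 24 h after compound addition. Gain or loss of signal was fitted bidirectionally against DMSO baseline.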
# [17] = read-out: Intercellular Adhesion Molecule 1 (ICAM1), ICAM1 (gene 3383); test: BSK_KF3CT_ICAM1: BioMAP Diversity Plus: KF3CT Assay for Intercellular Adhesion Molecule 1 (ICAM1) Biomarker Activity (AID 2283067); conditions: primary human keratinocytes with fibroblasts; actives raise or lower the signal
# Summary of the method: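 ICAM-1 levels are measured by ELISA 24 h after dosing a primary human co-culture of keratinocytes and foreskin fibroblasts. Activity in either direction is fitted relative to DMSO vehicle.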
# [18] = BSK_KF3CT_SRB: Viability Assessment in the BioMAP Diversity Plus: KF3CT Assay (AID 2283069); conditions: primary human keratinocytes with fibroblasts;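 also: total protein by sulforhodamine B staining as a cytotoxicity measure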
# Summary of the method: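 SRB read-out at 560 nm (0.1% stain, TCA-fixed cells) gauges overt cytotoxicity in a human skin keratinocyte–fibroblast co-culture 24 h post-dosing. Signal change was fitted bidirectionally relative to DMSO control.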
# [19] = read-out: Matrix Metallopeptidase 1 (MMP1), MMP1 (gene 4312); test: BSK_hDFCGF_MMP1: BioMAP Diversity Plus: hDFCGF Assay for Matrix Metallopeptidase 1 (MMP1) Biomarker Activity (AID 2283064); conditions: primary human foreskin fibroblasts; actives raise or lower the signal
# Summary of the method: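 ELISA read-out of MMP1 from human foreskin fibroblasts (primary skin cells), 24 h post-dose. Gain or loss of signal was fitted bidirectionally versus DMSO negative control; cytotoxicity was checked by SRB in parallel cultures.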
# [20] = read-out: Interferon-gamma inducible Protein 10 (IP10), CXCL10 (gene 3627); test: BSK_KF3CT_IP10: BioMAP Diversity Plus: KF3CT Assay for Interferon-gamma inducible Protein 10 (IP10) Biomarker Activity (AID 2283068); conditions: primary human keratinocytes with fibroblasts; actives raise or lower the signal
# Summary of the method: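 In a primary skin co-culture of keratinocytes and fibroblasts, IP-10 is quantified by ELISA at 24 h after dosing. SRB staining of parallel wells monitors overt toxicity. Curves are fitted both directions against DMSO.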
smiles,measurement,setting,value
Cc1cnccn1,outcome,[1],inactive
same,outcome,[2],inactive
same,outcome,[3],inactive
same,outcome,[4],inactive
same,outcome,[5],inactive
same,outcome,[6],inactive
same,outcome,[7],inactive
same,outcome,[8],inactive
same,outcome,[9],inactive
same,outcome,[10],inactive
same,outcome,[11],inactive
same,outcome,[12],inactive
same,outcome,[13],inactive
same,outcome,[14],inactive
same,outcome,[15],inactive
same,outcome,[16],inactive
same,outcome,[17],inactive
same,outcome,[18],inactive
O=S(=O)(OCC(F)(F)F)C(F)(F)C(F)(F)C(F)(F)C(F)(F)F,outcome,[1],inactive
same,outcome,[2],inactive
same,AC50,[3],30 µM (active)
same,outcome,[3],inactive
same,outcome,[5],inactive
same,AC50,[6],13.2 µM (active)
same,outcome,[6],inactive
same,outcome,[7],inactive
same,outcome,[8],inactive
same,outcome,[9],inactive
same,outcome,[10],inactive
same,outcome,[11],inactive
same,outcome,[12],inactive
same,outcome,[13],inactive
same,outcome,[14],inactive
same,outcome,[19],inactive
same,outcome,[15],inactive
same,outcome,[16],inactive
same,outcome,[17],inactive
same,outcome,[20],inactive
same,outcome,[18],inactive
COC(F)(C(F)F)C(F)(F)F (configuration not stated),outcome,[1],inactive
same,outcome,[2],inactive
same,outcome,[3],inactive
same,outcome,[4],inactive
same,outcome,[5],inactive
same,outcome,[6],inactive
same,outcome,[7],inactive
same,outcome,[8],inactive
same,outcome,[9],inactive
same,outcome,[10],inactive
same,outcome,[11],inactive
same,outcome,[12],inactive
same,outcome,[13],inactive
same,outcome,[14],inactive
same,outcome,[15],inactive
same,outcome,[16],inactive
same,outcome,[17],inactive
same,outcome,[18],inactive
